Experimental data reported in PubChem BioAssay (NCATS).
Records with an inconclusive call do not appear. Activity calls are given as the source filed them. Calls follow the shape of the dose curve; as a rule, active = well fitted curve in the direction sought with a large enough effect; inconclusive = small, poorly fitted or top-dose-only effect, or another doubt; inactive = no such curve, though single readings can be large; an effect the other way counts as inactive or inconclusive.

Assays:
[1] = biological target: Glutathione peroxidase 1 (Homo sapiens) (UniProt P07203); assay: Primary qHTS Assay for Inhibitors of Recombinant Selenoprotein Glutathione Peroxidase 1 (GPX1) (AID 1845191); also: nearly all actives have a fitted effect of over 65% in size
Outline: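 NADPH consumption tracked by fluorescence at 340/450 nm between t=0 and t=15 min, room temperature. Final mix: 10 nM GPX1, 100 nM glutathione reductase, 1 mM GSH, 0.5 mM NADPH, 0.5 mM cumene hydroperoxide, 0.01% BSA; 30 min compound–enzyme preincubation.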

[2] = biological target: Phospholipid hydroperoxide glutathione peroxidase GPX4 (Homo sapiens) (UniProt P36969); assay: Primary qHTS Assay for Inhibitors of Recombinant Selenoprotein Glutathione Peroxidase 4 (GPX4) (AID 1845192); also: nearly all actives have a fitted effect of over 65% in size
Outline: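 NADPH consumption followed by fluorescence at 340/450 nm, t=0 and after 15 min at room temperature. Reaction started with cumene hydroperoxide (0.5 mM final) after 30 min compound–GPX4 preincubation; final 200 nM GPX4, 100 nM GR, 1 mM GSH, 0.5 mM NADPH.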

[3] = biological target: Metallo-beta-lactamase type 2 (Klebsiella pneumoniae) (UniProt C7C422); assay: qHTS to identify inhibitors of the New Delhi Metallo-beta-lactamase (NDM): assay validation screen against the NCATS LOPAC Collection (AID 1794843);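 also: nitrocefin turnover by NDM-1 measured as 485 nm absorbance at plateau; series mostly up to about 38 µM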
Outline: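 NDM-1 at 2 nM final in 50 mM HEPES pH 7.0, 1 uM ZnSO4, 0.01% Tween20, preincubated with LOPAC compounds pinned in DMSO; 50 uM nitrocefin (stock) added. Hydrolysis read as absorbance at 485 nm in the plateau phase.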

[4] = Quantitative High-Throughput drug screen in 47 multiple myeloma cell lines against the NCATS MIPE library collection: FR4_PLB cell viability assay (AID 1918924; also: nearly all actives have a fitted effect of over 35% in size; also: potency is read from the fitted curve at half-maximal effect)
Outline: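 Approved and investigational drugs from MIPE 4.0 were added by pin tool to 500 cells per well. After 48 hours at 37C, ATP-based CellTiter-Glo luminescence indicated remaining viability.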

[5] = biological target: Luciferin 4-monooxygenase (Photinus pyralis) (UniProt P08659); assay: Primary firefly luciferase (FLuc) qHTS assay for identification of artifact compounds. (AID 1845220); also: nearly all actives have a fitted effect of over 60% in size
Outline: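 FLuc 10 nM; luciferin 10 uM; ATP 10 uM; Tris-acetate pH 7.6, Mg-acetate 10 mM; 15 min RT preincubation; 5 min reaction; luminescence.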

[6] = Primary fluorescence-based thiol-reactive (MSTI) qHTS assay for identification of artifact compounds. (AID 1845221);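 also: series mostly up to about 54 µM; thiol-reactive compounds lower the probe fluorescence signal; nearly all actives have a fitted effect of over 65% in size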
Outline: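 Curve-fitted percent inhibition (4-parameter Hill) derived from fluorescence, Ex 525/Em 598 nm, scaled with Acetyl-MSTI and MSTI; 1 h incubation at room temperature.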

[7] = tested on: Nanoluciferase (engineered Oplophorus gracilirostris luciferase); assay: Primary Nanoluciferase (NLuc) qHTS assay for identification of artifact compounds. (AID 1845222);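 also: NLuc secreted into diluted conditioned medium of S16 cells; series mostly up to about 54 µM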
Outline: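 NLuc from S16 cell medium (1:55) plus test compounds, 15 min, room temperature. Luminescence after Nano-Glo (1:100) addition, 5 min.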

[8] = Primary redox qHTS assay for identification of artifact compounds. (AID 1845223)
Outline: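 Redox-cycling detection via DTT (250 uM final) oxidation coupled to Amplex Red (25 uM)/HRP (250 mU/mL) in HBSS. 15 min preincubation plus 30 min after DTT, room temperature. Ex/Em 525/598 nm; 4-parameter Hill fit against DMSO and 10 uM DA3003.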

Measured: Potency

Phospholipid hydroperoxide glutathione peroxidase GPX4 (Homo sapiens), sequence (P36969 whole entry, looked up): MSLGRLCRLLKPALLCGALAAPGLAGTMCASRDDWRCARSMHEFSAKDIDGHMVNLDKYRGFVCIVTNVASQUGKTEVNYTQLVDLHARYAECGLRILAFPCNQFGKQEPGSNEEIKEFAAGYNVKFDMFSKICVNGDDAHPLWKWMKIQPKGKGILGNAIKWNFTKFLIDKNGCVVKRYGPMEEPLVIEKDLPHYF
Glutathione peroxidase 1 (Homo sapiens), sequence (P07203 whole entry, looked up): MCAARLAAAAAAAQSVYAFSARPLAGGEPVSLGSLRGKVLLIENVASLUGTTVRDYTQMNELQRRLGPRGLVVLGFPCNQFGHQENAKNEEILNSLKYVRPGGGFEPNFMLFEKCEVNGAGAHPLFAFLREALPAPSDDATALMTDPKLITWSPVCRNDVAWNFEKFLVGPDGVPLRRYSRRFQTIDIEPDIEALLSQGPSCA
Metallo-beta-lactamase type 2 (Klebsiella pneumoniae), sequence (C7C422 whole entry, looked up): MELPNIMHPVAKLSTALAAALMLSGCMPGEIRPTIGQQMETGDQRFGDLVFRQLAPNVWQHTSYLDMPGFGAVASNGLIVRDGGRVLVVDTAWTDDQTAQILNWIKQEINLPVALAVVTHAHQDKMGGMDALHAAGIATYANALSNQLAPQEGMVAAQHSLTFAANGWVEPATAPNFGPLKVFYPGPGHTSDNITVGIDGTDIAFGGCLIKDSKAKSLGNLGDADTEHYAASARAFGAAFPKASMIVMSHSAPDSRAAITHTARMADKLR

Nc1ncnc2nc(-c3ccc(N4CCOCC4)nc3)cc(-c3cccc(Br)c3)c12
inactive: [1] | [2]

CCC(C)(C)C(=O)O[C@H]1C[C@@H](C)C=C2C=C[C@H](C)[C@H](CC[C@@H]3C[C@@H](O)CC(=O)O3)[C@H]21
inactive: [1] | [2]

O=NN(CCCl)C(=O)NCCCl
inactive: [1] | [2]

C1COC(NC(C2CC2)C2CC2)=N1
inactive: [3] | [1] | [2] | [4]

Cc1cc([C@@H](C)Nc2ccccc2C(=O)O)c2nc(N3CCOCC3)cc(=O)n2c1
inactive: [1]

CCN(CC)CCCC(C)Nc1nc(C)cc(Nc2ccc3nc(C)cc(N)c3c2)n1 (configuration not stated)
inactive: [1] | [2]

Cn1cc(-c2ccc3nnc(C(F)(F)c4ccc5ncccc5c4)n3n2)cn1
not listed: [3] | [8]
inactive: all other assays above

C[C@H](NC(=O)Cc1cc(F)cc(F)c1)C(=O)N[C@@H]1C(=O)N(C)c2ccccc2-c2ccccc21
not listed: [3] | [4]
inactive: all other assays above

COc1c(Cl)cc2c([nH]c3cnccc32)c1NC(=O)c1cccnc1C
not listed: [3] | [4]
inactive: all other assays above

CCCc1nn(C)c2c(=O)[nH]c(-c3cc(S(=O)(=O)N4CCN(C)CC4)ccc3OCC)nc12
not listed: [3] | [4]
inactive: all other assays above

Cc1cc(Nc2nc(N[C@@H](C)c3ncc(F)cn3)ncc2Cl)n[nH]1
not listed: [3] | [4]
inactive: all other assays above

COc1cc(F)c(F)c(Nc2ccc(I)cc2F)c1NS(=O)(=O)C1(C[C@H](O)CO)CC1
not listed: [3] | [4]
inactive: all other assays above

CC[C@@H](C)[C@H](NC(=O)[C@H](CC1CCCCC1)NC(=O)c1ccno1)C(=O)N1CCC2(CCc3ccccc32)CC1
active: [4] 13.2 µM
not listed: [3]
inactive: all other assays above

CN[C@@H](C)C(=O)N[C@H]1CCCC[C@H]2CC[C@@H](C(=O)N[C@@H](c3ccccc3)c3cn(CCCCc4ccc(CCCCn5cc([C@@H](NC(=O)[C@@H]6CC[C@@H]7CCCC[C@H](NC(=O)[C@H](C)NC)C(=O)N76)c6ccccc6)nn5)cc4)nn3)N2C1=O
inactive: [1] | [2]

O=C(Nc1ccc(F)c(C(F)(F)F)c1)Nc1nnc(-c2ccncc2)s1
active: [4] 3.32 µM
not listed: [3]
inactive: all other assays above

CC(C[N+](C)(C)C)OC(N)=O (configuration not stated)
inactive: [1] | [2]

CN(C)C(=O)c1ccc(S(=O)(=O)c2ccc(NC(=O)[C@@](C)(O)C(F)(F)F)c(Cl)c2)cc1
not listed: [3] | [4]
inactive: all other assays above

Cc1cccc(-c2[nH]c(C(C)(C)C)nc2-c2ccc3nccnc3c2)n1
inactive: [1] | [2]

O=C(Nc1cccnc1)N1CCC(Cc2cccc(Oc3ccc(C(F)(F)F)cn3)c2)CC1
active: [4] 16.6 µM
not listed: [3]
inactive: all other assays above

COc1nc(-c2ccc3c(c2)OCO3)n(-c2ccc(NC(=O)CSc3ccccc3)cc2)n1
not listed: [3]
inactive: all other assays above

CC(C)(N)C(=O)N[C@H](COCc1ccccc1)C(=O)N1CCC2(CC1)CN(S(C)(=O)=O)c1ccccc12
active: [4] 16.6 µM
not listed: [3]
inactive: all other assays above

COc1ccc(CCN2CCN(CCCc3ccccc3)CC2)cc1OC
not listed: [3]
inactive: all other assays above

CCOc1cc(C(=O)Nc2ccc(Cl)c(-c3nc4ccccc4[nH]3)c2)cc(OCC)c1OCC
not listed: [3] | [4]
inactive: all other assays above

C[C@@H]1CN(Cc2ccc(F)cc2)[C@@H](C)CN1C(=O)c1cc2c(C(=O)C(=O)N(C)C)cn(C)c2cc1Cl
not listed: [3] | [4]
inactive: all other assays above

NC(=O)c1ccc(-c2nc(-c3ccc4c(c3)OCCO4)c(-c3ccccn3)[nH]2)cc1
inactive: [1] | [2]

Cc1n[nH]c(C)c1Cc1sc2c(c1C(=O)N1C[C@H](O)CO1)c(=O)n(C)c(=O)n2CC(C)C
not listed: [3]
inactive: all other assays above

COc1ccccc1[C@H](c1cccc2ccccc12)[C@@](C)(C#N)C(=O)N1CCC(c2cccc(C(F)(F)F)c2)CC1
not listed: [3] | [4]
inactive: all other assays above

O=c1[nH]c(-c2ccc(C(F)(F)F)cc2)nc2c1CSCC2
not listed: [3]
inactive: all other assays above
